Assay [1] deals with Cytochrome P450 2D6 (Homo sapiens) (UniProt P10635). Put plainly: Cytochrome P450 family 2 subfamily D member 6 (CYP2D6) small molecule antagonists: luciferase biochemical (cell-free) qHTS assay (AID 1645840; active = well fitted curve in the direction sought with a large enough effect in the repeat runs; an effect the other way counts as inactive or inconclusive; note: nearly all actives have a fitted effect of over 55% in size; note: potency is the fitted concentration of half-maximal effect; for activity change, negative = inhibition: % is set by controls: 0 for no effect and ±100 for the full control effect). The procedure, abridged: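 P450-Glo luminescent screen: recombinant CYP2D6 enzyme–proluciferin substrate mix preincubated with compound 10 min at room temperature, then NADPH regeneration added for 1 h at room temperature. Detection reagent added for 20 min; luciferin light read as relative luminescence units.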
(Quantitative high-throughput screening tests each substance at several concentrations.)

The nature of assay [2]: Primary qHTS for inhibitors of nuclear receptor binding SET domain protein 2 (NSD2) in an isogenic RCH-ACV NSD2 p.E1099K mutant (9B) (AID 1645876). Note: potency is the fitted concentration of half-maximal effect; nearly all actives have a fitted effect of over 70% in size.
Assay [3] in a line: Primary qHTS for inhibitors of nuclear receptor binding SET domain protein 2 (NSD2) in an RCH-ACV wild type WT cells (2C) (AID 1645877). Note: potency is the fitted concentration of half-maximal effect; nearly all actives have a fitted effect of over 70% in size.
Assay [4] deals with Catechol O-methyltransferase (Homo sapiens) (UniProt P21964). Kind of assay: Confirmatory Screen for Target Class Profiling of Small Molecule Inhibitors of Methyltransferases (AID 1745852; calls by dose curve; note: potency is the fitted concentration of half-maximal effect). The note with it: MTase-Glo luminescence, SAH detection, recombinant enzyme; measured here: COMT max response; stronger effect = lower value.
The target of assay [5] is Guanidinoacetate N-methyltransferase (Homo sapiens) (UniProt Q14353). The description is as above. Conditions: MTase-Glo luminescence, SAH detection, recombinant enzyme; activity change, negative = inhibition: at 57.3 µM (top of the series) unless noted.
In assay [6] the target is Nicotinamide N-methyltransferase (Homo sapiens) (UniProt P40261). The assay is described as above. The note with it: MTase-Glo luminescence, SAH detection, recombinant enzyme; measured here: NNMT max response; stronger effect = lower value.
In assay [7] the target is Phenylethanolamine N-methyltransferase (Homo sapiens) (UniProt P11086). The description is as above. The note with it: MTase-Glo luminescence, SAH detection, recombinant enzyme; measured here: PNMT max response; stronger effect = lower value.
For assay [8], the target named is Glutathione peroxidase 1 (Homo sapiens) (UniProt P07203). Put plainly: Primary qHTS Assay for Inhibitors of Recombinant Selenoprotein Glutathione Peroxidase 1 (GPX1) (AID 1845191). Note: nearly all actives have a fitted effect of over 65% in size. Note: potency is the fitted concentration of half-maximal effect. The procedure, abridged:
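10 nM GPX1 + cpd, 30 min RT; start w/ 1 mM GSH, 0.5 mM cumene hydroperoxide, 0.5 mM NADPH, 100 nM GR, 0.01% BSA; buffer 50 mM Tris-HCl pH 7.5, 2 mM EDTA, 150 mM NaCl; Fl 340/450, 0 & 15 min.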

Assay [9] addresses Phospholipid hydroperoxide glutathione peroxidase GPX4 (Homo sapiens) (UniProt P36969). Put plainly: Primary qHTS Assay for Inhibitors of Recombinant Selenoprotein Glutathione Peroxidase 4 (GPX4) (AID 1845192). For activity change, negative = inhibition: % is set by controls: 0 for no effect and ±100 for the full control effect. Note: nearly all actives have a fitted effect of over 65% in size. The procedure, abridged: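 NADPH consumption, followed by fluorescence at 340/450 nm between 0 and 15 min, reports GPX4 activity via coupled glutathione reductase (100 nM). Enzyme 200 nM was pre-exposed to compound 30 min; 0.5 mM cumene hydroperoxide and 1 mM GSH served as substrates.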

The nature of assay [10]: qHTS drug screen for cell cycle checkpoint inhibitors in PARPi-resistant BRCA-mutant ovarian cancer cell lines. (AID 1963452; calls by dose curve). Conditions: PEO1/OlaR viability, CellTiter-Glo luminescence, 96 h, stronger effect = lower value. The procedure, abridged:
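PEO1, PEO4 and PEO1/OlaR ovarian cancer cells, 600 per well, exposed 96 h at 37C to a dilution series. Viability read by CellTiter-Glo luminescence, normalized to DMSO and empty wells; activity summarized as Z-AUC.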

Assay [11] has as its target Cytochrome P450 2C9 (Homo sapiens) (UniProt P11712). Put plainly: Cytochrome P450 family 2 subfamily C member 9 (CYP2C9) small molecule antagonists: luciferase biochemical (cell-free) qHTS assay (AID 1645842; active = well fitted curve in the direction sought with a large enough effect in the repeat runs; an effect the other way counts as inactive or inconclusive; note: nearly all actives have a fitted effect of over 55% in size; note: potency is the fitted concentration of half-maximal effect; for activity change, negative = inhibition: % is set by controls: 0 for no effect and ±100 for the full control effect). The procedure, abridged: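 Luminescence, after 20 min with luciferin detection reagent, reflected CYP2C9 turnover during a 1 h NADPH-driven reaction at 37C. Enzyme-substrate mix contained 0.4% bovine serum albumin and was preincubated with compound 10 min at room temperature.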

In assay [12] the target is Rap guanine nucleotide exchange factor 3 (Homo sapiens) (UniProt O95398). Kind of assay: Confirmatory qHTS for antagonist of cAMP-regulated guanine nucleotide exchange factor 3 (EPAC1) (AID 1645880). Note: nearly all actives have a fitted effect of over 55% in size. Note: potency is the fitted concentration of half-maximal effect. The procedure, abridged: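 Nucleotide exchange uses 100 nM EPAC1, 250 nM RAP1B-BODIPY-GDP and 50 uM GDP, with compounds in a concentration-titration series. After 5 min at room temperature, fluorescence (480 nm ex/540 nm em) is read every 5 min for 30 min. Data are normalized to control ATA and DMSO.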

The target is the same in assay [13]. Put plainly: Confirmatory qHTS for agonist of cAMP-regulated guanine nucleotide exchange factor 3 (EPAC1) (AID 1645881).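 Note: EPAC1 catalysed release of BODIPY-GDP from Rap1B seen as fluorescence loss; 100% = effect of cAMP agonist control; nearly all actives have a fitted effect of over 75% in size.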
The target in assay [14] is Rap guanine nucleotide exchange factor 4 (Homo sapiens) (UniProt Q8WZA2). Kind of assay: Confirmatory qHTS for agonist of cAMP-regulated guanine nucleotide exchange factor 4 (EPAC2) (AID 1645884).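 Note: nucleotide exchange releases bodipy-GDP from Rap1 and this lowers its fluorescence; % is set by controls: 0 for no effect and ±100 for the full control effect; nearly all actives have a fitted effect of over 65% in size.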
Assay [15] has the same target. Kind of assay: Confirmatory qHTS for antagonist of cAMP-regulated guanine nucleotide exchange factor 4 (EPAC2) (AID 1645885). For activity change, negative = inhibition: % is set by controls: 0 for no effect and ±100 for the full control effect. Note: nearly all actives have a fitted effect of over 25% in size.
The target of assay [16] is Rap guanine nucleotide exchange factor 3 (Homo sapiens) (UniProt O95398). Kind of assay: Counterscreen qHTS for antagonist of cAMP-regulated guanine nucleotide exchange factor 3 (EPAC1) (AID 1645888).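 Note: fluorescence loss as bound BODIPY-GDP is released from Rap1B; % of control where 0% means no effect.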 The procedure, abridged: (§1)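 Rap1B-BODIPY-GDP 250 nM + GDP 50 uM; cpds 7-pt, final 9.74 nM–152 uM (activator mode) or from 7.32 nM upwards (inhibitor mode); RT; FI 480/540 nm at 5 and 30 min, then ± cAMP, reread.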
(A counterscreen serves to expose hits that act by an unwanted route or on another target.)

The target is the same in assay [17]. Kind of assay: Counterscreen qHTS for agonist of cAMP-regulated guanine nucleotide exchange factor 3 (EPAC1) (AID 1645889). Note: % of control where 0% means no effect; nearly all actives have a fitted effect of over 40% in size. The procedure, abridged: as §1
Assay [18] addresses Phosphoglycerate kinase, glycosomal (Trypanosoma brucei brucei) (UniProt P07378). Put plainly: qHTS for inhibitors of Phosphogylcerate Kinase: Hit Validation Screen (AID 686980). Note: potency is the fitted concentration of half-maximal effect; nearly all actives have a fitted effect of over 65% in size. The note with it: TbPGK coupled GAPDH assay, Kinase-Glo luminescence. The procedure, abridged: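 Luminescent ATP detection (Kinase-Glo Plus) follows a 60-minute room-temperature incubation, with wells lacking PGK as controls. Buffer: 100 mM TEA (pH 7.6), 5 mM MgCl2, 0.01% Tween-20. Coupling enzyme GAPDH (100 nM final) supplies unstable 1,3-BPG in-well.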

Assay [19] concerns the target DNA polymerase iota (Homo sapiens) (UniProt Q9UNA4). Kind of assay: qHTS for Inhibitors of Polymerase Iota: Confirmatory Assay for Cherry-picked Compounds (AID 720496). Note: potency is the fitted concentration of half-maximal effect. Conditions: Pol iota primer extension, TAMRA/BHQ fluorescence. The procedure, abridged: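 Recombinant human Pol iota (10 nM) was preincubated with compound for 15 min at room temperature, then 50 nM final primer/template substrate was added; the substrate carried a TAMRA-labeled reporter strand and a BHQ-2-quenched template. Fluorescence was read at 0 and 10 min.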

Assay [20] concerns the target DNA polymerase kappa (Homo sapiens) (UniProt Q9UBT6). Kind of assay: qHTS for Inhibitors of Polymerase Kappa: Confirmatory Assay for Cherry-picked Compounds (AID 720501). Note: potency is the fitted concentration of half-maximal effect. The note with it: purified Pol-kappa, fluorescent strand-displacement substrate. The procedure, abridged:
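Strand-displacement fluorescence read-out: TAMRA reporter released from a BHQ-2-quenched template, measured at 525/598 nm over a 10 min kinetic window. Substrate was 50 nM final; enzyme was 10 nM Pol-kappa, preincubated 15 min at room temperature with compound.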

Assay [21] addresses DNA polymerase eta (Homo sapiens) (UniProt Q9Y253). Kind of assay: qHTS for Inhibitors of Polymerase Eta: Confirmatory Assay for Cherry-picked Compounds (AID 720502). Note: potency is the fitted concentration of half-maximal effect. The note with it: Pol eta primer extension, TAMRA/BHQ fluorescence, 10 min. The procedure, abridged:
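Readout: TAMRA dequenching, ex 525/em 598 nm, read at 0 and 10 min. Enzyme: 10 nM human Pol eta, preincubated with compound 15 min RT. Substrate: 50 nM final annealed primer/reporter/template duplex.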

The record followed here is PubChem BioAssay (NCATS).

Inconclusive results are not listed. The list shows a part of the results. Calls of active or inactive are those of the source. Unless noted, calls come from the whole dose curve; as a rule, active = well fitted curve in the direction sought with a large enough effect; inconclusive = small, poorly fitted or top-dose-only effect, or another doubt; inactive = no such curve, though single readings can be large; an effect the other way counts as inactive or inconclusive.

Sequence of Rap guanine nucleotide exchange factor 3 (Homo sapiens) (O95398 whole entry, looked up): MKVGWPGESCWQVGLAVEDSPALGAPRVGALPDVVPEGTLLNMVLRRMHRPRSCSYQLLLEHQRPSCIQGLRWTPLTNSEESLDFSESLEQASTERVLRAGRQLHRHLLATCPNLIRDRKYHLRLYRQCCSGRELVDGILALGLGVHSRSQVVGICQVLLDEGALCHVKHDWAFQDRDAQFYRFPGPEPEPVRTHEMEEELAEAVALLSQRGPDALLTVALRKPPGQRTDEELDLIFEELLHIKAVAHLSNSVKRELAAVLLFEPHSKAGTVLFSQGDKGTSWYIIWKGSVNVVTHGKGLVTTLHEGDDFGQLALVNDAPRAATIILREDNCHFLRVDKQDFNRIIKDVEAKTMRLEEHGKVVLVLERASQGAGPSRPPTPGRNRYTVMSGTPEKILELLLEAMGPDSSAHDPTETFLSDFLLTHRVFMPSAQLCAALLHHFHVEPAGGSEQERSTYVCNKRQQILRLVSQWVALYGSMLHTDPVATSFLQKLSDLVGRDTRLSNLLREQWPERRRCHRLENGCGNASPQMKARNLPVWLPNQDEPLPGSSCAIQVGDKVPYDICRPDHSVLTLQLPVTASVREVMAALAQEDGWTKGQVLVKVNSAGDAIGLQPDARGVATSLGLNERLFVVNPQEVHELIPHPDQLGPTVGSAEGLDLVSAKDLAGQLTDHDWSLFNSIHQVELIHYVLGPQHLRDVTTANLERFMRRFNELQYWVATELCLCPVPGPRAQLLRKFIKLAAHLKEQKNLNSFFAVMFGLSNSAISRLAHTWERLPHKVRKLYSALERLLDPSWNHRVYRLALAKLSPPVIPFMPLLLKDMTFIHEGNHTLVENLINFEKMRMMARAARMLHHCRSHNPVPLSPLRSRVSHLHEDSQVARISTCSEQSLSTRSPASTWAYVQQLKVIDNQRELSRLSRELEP
Sequence of Cytochrome P450 2D6 (Homo sapiens) (P10635 whole entry, looked up): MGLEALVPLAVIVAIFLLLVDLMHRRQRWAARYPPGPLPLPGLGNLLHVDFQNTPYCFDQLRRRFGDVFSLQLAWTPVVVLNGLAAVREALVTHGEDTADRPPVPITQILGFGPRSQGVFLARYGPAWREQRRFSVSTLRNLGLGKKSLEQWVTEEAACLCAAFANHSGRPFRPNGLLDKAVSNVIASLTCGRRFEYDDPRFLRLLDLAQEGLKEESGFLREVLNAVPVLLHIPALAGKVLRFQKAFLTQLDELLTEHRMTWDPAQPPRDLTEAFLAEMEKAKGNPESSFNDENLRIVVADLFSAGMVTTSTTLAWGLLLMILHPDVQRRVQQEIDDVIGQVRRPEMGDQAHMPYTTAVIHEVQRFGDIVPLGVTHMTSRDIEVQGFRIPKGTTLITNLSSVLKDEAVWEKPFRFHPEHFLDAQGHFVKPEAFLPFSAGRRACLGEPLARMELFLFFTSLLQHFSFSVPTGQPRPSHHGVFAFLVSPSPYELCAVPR
Sequence of Rap guanine nucleotide exchange factor 4 (Homo sapiens) (Q8WZA2 whole entry, looked up): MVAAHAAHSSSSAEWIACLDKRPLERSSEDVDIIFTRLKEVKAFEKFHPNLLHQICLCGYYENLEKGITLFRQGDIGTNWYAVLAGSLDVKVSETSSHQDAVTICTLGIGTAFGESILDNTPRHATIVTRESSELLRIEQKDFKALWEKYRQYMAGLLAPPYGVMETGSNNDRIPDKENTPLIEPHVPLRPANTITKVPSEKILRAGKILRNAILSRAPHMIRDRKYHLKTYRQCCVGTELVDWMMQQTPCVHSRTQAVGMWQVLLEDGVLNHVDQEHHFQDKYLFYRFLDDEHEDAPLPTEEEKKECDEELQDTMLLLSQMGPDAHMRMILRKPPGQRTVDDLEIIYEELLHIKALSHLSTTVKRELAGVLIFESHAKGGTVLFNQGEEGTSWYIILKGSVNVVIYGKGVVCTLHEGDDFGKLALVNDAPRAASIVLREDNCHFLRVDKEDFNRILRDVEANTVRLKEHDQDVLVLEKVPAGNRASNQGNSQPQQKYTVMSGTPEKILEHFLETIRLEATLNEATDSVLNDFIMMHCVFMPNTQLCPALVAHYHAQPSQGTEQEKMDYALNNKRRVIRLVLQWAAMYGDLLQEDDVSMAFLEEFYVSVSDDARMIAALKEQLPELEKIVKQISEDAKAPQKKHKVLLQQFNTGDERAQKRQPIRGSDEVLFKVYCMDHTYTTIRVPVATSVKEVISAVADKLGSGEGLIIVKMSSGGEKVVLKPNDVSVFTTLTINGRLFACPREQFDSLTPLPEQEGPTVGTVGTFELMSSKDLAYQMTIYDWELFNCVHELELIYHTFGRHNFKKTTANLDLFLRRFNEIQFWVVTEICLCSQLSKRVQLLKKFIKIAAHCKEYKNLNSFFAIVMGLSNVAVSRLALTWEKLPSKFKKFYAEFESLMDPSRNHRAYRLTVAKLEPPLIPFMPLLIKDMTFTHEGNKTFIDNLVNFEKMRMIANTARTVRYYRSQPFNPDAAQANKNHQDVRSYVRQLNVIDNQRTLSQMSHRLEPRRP
Sequence of Glutathione peroxidase 1 (Homo sapiens) (P07203 whole entry, looked up): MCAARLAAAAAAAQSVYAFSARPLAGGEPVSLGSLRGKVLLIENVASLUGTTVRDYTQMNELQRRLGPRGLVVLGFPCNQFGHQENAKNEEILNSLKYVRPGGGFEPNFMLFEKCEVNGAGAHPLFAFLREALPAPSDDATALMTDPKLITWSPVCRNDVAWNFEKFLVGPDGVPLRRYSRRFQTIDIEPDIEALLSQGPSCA
Sequence of Cytochrome P450 2C9 (Homo sapiens) (P11712 whole entry, looked up): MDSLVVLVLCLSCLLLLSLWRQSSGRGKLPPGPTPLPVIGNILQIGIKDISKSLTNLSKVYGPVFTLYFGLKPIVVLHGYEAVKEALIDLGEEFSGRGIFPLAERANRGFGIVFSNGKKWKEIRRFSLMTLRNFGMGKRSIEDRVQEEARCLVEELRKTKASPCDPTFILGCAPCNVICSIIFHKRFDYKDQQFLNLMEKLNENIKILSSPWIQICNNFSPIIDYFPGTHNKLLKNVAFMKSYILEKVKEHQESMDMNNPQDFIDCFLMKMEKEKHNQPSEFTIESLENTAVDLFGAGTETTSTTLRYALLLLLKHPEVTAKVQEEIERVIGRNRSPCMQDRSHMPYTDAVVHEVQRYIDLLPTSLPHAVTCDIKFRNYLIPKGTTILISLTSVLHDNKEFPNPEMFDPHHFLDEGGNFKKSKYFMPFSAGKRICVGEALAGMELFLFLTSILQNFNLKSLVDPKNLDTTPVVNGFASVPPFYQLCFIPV
Sequence of Phospholipid hydroperoxide glutathione peroxidase GPX4 (Homo sapiens) (P36969 whole entry, looked up): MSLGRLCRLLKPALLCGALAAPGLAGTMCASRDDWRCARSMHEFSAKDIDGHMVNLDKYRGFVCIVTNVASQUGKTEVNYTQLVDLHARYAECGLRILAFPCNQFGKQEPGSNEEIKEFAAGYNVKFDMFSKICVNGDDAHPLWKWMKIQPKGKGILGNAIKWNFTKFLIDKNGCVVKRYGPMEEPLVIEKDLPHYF
Sequence of Catechol O-methyltransferase (Homo sapiens) (P21964 whole entry, looked up): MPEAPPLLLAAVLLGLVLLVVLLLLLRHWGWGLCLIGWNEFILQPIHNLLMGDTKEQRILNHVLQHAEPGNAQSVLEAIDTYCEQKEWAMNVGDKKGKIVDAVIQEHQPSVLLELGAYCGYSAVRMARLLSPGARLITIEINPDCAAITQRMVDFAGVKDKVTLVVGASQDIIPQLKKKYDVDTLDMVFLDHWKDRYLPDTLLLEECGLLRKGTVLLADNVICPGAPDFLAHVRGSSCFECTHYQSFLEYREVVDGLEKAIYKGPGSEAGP
Sequence of Phenylethanolamine N-methyltransferase (Homo sapiens) (P11086 whole entry, looked up): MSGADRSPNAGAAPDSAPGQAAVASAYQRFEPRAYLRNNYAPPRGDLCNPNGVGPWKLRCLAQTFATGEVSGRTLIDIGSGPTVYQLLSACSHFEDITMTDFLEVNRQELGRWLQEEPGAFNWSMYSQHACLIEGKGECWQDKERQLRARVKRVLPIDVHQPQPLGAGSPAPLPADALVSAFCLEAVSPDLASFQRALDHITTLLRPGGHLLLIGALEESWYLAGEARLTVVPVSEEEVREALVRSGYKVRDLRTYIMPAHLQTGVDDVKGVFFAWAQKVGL
Sequence of DNA polymerase eta (Homo sapiens) (Q9Y253 whole entry, looked up): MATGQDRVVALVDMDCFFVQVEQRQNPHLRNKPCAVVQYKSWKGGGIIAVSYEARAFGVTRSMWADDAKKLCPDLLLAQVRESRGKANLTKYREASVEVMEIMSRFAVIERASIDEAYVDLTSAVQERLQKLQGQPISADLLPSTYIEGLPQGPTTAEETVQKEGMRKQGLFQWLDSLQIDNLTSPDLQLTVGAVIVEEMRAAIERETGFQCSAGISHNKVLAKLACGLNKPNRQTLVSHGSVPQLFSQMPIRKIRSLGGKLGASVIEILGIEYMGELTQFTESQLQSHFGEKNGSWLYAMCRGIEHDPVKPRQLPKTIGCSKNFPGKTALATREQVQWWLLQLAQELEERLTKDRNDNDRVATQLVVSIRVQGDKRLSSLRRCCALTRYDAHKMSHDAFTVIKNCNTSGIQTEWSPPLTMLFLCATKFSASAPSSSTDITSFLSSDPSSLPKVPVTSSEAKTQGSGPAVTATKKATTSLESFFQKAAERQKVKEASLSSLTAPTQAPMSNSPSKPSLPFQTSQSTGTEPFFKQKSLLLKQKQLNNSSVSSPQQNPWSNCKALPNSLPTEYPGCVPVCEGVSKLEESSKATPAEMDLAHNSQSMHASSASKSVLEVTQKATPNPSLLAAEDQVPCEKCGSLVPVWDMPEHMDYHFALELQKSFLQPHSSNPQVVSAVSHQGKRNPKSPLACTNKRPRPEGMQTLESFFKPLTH
Sequence of Nicotinamide N-methyltransferase (Homo sapiens) (P40261 whole entry, looked up): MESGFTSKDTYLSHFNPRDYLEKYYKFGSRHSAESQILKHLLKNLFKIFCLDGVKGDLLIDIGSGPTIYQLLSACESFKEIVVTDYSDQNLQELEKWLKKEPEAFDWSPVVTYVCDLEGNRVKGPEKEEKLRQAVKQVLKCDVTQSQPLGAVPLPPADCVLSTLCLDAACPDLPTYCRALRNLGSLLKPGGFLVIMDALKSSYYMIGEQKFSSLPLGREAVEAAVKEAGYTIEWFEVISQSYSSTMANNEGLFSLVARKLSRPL

Regarding `Nc1nc(Nc2ccc3c(c2)CC[C@@H](N2CCCC2)CC3)nn1-c1cc2c(nn1)-c1ccccc1CCC2`, the Potency was 5.35 µM (active) in assay [1], 2.63 µM (active) in assay [2], 3.32 µM (active) in assay [3] and 24.1 µM (active) in assay [5]. Besides, the activity is -19.2% in assay [4], -19.6% in [6] and -24% in assay [7]. For the same compound, the Potency entry in [8] and in assay [9] was “inactive” throughout. Besides, the Z-AUC in assay [10] was 0.211 (inactive); in [10] (measured here: PEO1 parental Z-AUC), -0.494; in assay [10] (measured here: PEO4 Z-AUC), -0.517.
Consider `COc1ccccc1NC(=O)Cn1c(=O)n(Cc2nc(-c3ccccc3)no2)c(=O)c2ccccc21`, for which, in assay [11], the Potency is 2.39 µM (active).
For the compound `CCOC(=O)c1nnc(NC(=O)C2=C(C)NC(Nc3nc4ccccc4o3)=NC2c2ccccc2Cl)s1` (stereo unspecified), the Potency in assay [11] is 16.9 µM (active).
Still for that read-out and setting: the result for `Cc1ccc2ccc(C(Nc3ccccn3)c3ccccc3)c(O)c2n1` (stereo unspecified) reads 2.68 µM (active); that for `Cc1cccc(N2CCN(C(=O)CCC(=O)NNc3nc4ccccc4c4nc(C)nn34)CC2C)c1` (stereo unspecified), 9.52 µM (active).
In the case of `COc1ccc(Cn2c(SCC(=O)N3CCN(c4ccc(F)cc4)CC3)nc3ccccc32)cc1`, the Potency in assay [11] is 1.69 µM (active).
On to `CCOc1ccc(C(=O)NCCS(=O)(=O)N2CCN(c3ccccc3F)CC2)cc1OCC`, for which the Potency in assay [11] is 2.13 µM (active).
As to `Cc1cccc2nc(-c3ccccn3)c(Nc3ccccc3)n12`, in assay [11], the Potency is 1.2 µM (active).
`COc1ccc(-c2cn3cccnc3n2)cc1NC(=O)c1cc(C)cc(C)c1`: the Potency in [11] was 4.77 µM (active).
Still for that read-out and setting: then `COC(=O)c1c(SCC(=O)Nc2ccccc2C(F)(F)F)[nH]c2ccc(Cl)cc2c1=O`, with 1.9 µM (active).
As for `Cc1cc(OCCCSc2nc(-c3ccc(C(C)(C)C)cc3)nc3cc(=O)[nH]n23)ccc1Cl`, the Potency entry in assay [1], in assay [13], in assay [14], in assay [16] and in [17] was “inactive” each time. Further, the Potency in assay [12] was 67.5 µM (active). The outcome in [15] was “inactive [at 12.7 µM]”.
As to `COc1ccc(NC(=O)c2cnc[nH]2)cc1S(=O)(=O)Nc1ccc(Br)cc1`, in [11], the Potency was 10.7 µM (active).
Take `Cc1ccc(Cn2c(Cc3ccccc3)nc3ccccc32)cc1`: in assay [1], the Potency is 10.7 µM (active). Also, the Potency entry in assay [12], in [13], in assay [15], in [16] and in assay [17] was “inactive” in each case.
In the case of `COc1cccc(-c2cc(F)ccc2[C@H]2Cc3nc(N)nc(C)c3C(=O)N2)n1`, the Potency in [11] is 6.74 µM (active).
Take `C=CC1=C(C(=O)O)N2C(=O)[C@@H](NC(=O)/C(=N\OCC(=O)O)c3csc(N)n3)[C@H]2SC1`: the Potency in [18] was 4.11 µM (active); in assay [19] it was 7.52 µM (active); in [20], 4.74 µM (active); in assay [21], 19 µM (active); in assay [8] it was 7.18 µM (active). Besides, the Potency entry in assay [1], in assay [11] and in assay [9] was “inactive” in each case.
`COc1ccc(OCC(=O)Nc2cc(-c3nc4ccccc4s3)ccc2C)cc1`: the Potency in assay [11] is 0.379 µM (active).
On to `Cc1cc(Cl)ccc1NC(=O)Cn1nc(C)c2c(C)n(-c3ccccc3)nc2c1=O`, for which the Potency result in [1], in assay [13], in assay [14], in assay [15] and in assay [16] was “inactive” in each case. Moreover, in assay [12], the Potency was 84.9 µM (active).
